In the supplement of paper PMC11732987, “Enantioselective OTUD7B fragment discovery through chemoproteomics screening and high-throughput optimisation” (Communications Chemistry, 2025):

Experiments:
Assay in all cases: log2 ratio of Biotin-Ahx-Ub-VS probe labelling (fragment/DMSO); higher = less target engagement (more negative = stronger competition), active = hit call of the paper (q ≤ 0.05, log2 ratio ≤ -1)
Details in all cases: compound concentration: 200 uM; treatment time: 3 h
USP19 = molecular target: T1, USP19 (UniProt O94966)
T1 sequence (whole entry): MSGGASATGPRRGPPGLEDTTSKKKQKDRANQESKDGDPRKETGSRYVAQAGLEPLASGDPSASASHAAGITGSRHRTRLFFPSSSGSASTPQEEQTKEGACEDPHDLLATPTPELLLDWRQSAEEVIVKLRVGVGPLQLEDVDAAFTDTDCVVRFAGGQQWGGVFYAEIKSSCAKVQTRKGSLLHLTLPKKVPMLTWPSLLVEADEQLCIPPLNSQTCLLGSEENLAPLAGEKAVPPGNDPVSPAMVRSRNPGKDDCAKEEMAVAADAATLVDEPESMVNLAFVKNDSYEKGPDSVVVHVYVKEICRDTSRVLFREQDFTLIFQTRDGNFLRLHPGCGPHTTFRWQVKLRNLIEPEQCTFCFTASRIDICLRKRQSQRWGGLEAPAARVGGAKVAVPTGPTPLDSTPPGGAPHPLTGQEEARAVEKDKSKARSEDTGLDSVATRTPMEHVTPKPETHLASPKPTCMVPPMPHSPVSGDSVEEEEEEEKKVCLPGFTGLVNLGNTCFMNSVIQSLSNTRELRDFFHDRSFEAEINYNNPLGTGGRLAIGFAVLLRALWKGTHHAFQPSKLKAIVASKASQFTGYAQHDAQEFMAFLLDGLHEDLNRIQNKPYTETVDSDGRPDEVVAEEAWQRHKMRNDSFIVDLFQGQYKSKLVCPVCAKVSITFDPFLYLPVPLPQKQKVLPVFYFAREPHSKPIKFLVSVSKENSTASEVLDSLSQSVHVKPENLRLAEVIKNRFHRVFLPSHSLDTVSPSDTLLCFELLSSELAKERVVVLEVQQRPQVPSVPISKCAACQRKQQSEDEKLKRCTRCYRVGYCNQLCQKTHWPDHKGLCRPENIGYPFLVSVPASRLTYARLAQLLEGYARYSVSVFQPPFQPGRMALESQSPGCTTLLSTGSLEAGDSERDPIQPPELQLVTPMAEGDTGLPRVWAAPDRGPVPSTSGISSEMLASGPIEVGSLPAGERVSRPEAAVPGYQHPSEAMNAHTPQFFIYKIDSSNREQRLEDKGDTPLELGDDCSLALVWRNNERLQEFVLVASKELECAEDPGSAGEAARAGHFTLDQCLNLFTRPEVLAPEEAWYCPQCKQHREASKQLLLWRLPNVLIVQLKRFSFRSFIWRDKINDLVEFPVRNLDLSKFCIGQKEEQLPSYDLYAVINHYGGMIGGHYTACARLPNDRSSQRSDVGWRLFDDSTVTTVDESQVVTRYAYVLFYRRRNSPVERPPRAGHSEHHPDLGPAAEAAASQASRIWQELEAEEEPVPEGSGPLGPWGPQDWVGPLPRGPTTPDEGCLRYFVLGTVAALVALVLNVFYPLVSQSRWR
Method in brief: (§1)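 Average log2 ratios of fragment over vehicle were obtained by unpaired t-test from global-median-normalised Spectronaut label-free quantities. Proteins with ≥2 unique peptides were included. HEK293T lysate (495 µg per sample) was treated in triplicate with fragment at 200 µM or vehicle for 3 h, then with Biotin-Ahx-Ub-VS at 0.5 µM final for 1 h, and labelled DUBs were NeutrAvidin-enriched and run by diaPASEF LC-MS/MS.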

USP22 = molecular target: T2, USP22 (UniProt Q9UPT9)
T2 sequence (whole entry): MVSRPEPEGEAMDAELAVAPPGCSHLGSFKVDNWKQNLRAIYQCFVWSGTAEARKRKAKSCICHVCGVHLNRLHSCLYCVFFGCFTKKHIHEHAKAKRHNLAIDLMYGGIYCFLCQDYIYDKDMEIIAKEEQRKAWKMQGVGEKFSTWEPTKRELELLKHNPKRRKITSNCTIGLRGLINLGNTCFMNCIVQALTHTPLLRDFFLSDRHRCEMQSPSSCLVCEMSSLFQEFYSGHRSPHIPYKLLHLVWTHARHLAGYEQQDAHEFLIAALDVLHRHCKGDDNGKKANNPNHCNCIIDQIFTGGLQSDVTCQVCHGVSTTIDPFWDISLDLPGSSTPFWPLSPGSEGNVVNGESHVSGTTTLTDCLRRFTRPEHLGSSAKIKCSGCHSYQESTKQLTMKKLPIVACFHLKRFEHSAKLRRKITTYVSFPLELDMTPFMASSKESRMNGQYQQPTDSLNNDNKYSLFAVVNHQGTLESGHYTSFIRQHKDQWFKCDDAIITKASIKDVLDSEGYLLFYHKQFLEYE
Method in brief: as §1

USP24 = USP24 (UniProt Q9UPU5)
Sequence of USP24 (Q9UPU5 whole entry): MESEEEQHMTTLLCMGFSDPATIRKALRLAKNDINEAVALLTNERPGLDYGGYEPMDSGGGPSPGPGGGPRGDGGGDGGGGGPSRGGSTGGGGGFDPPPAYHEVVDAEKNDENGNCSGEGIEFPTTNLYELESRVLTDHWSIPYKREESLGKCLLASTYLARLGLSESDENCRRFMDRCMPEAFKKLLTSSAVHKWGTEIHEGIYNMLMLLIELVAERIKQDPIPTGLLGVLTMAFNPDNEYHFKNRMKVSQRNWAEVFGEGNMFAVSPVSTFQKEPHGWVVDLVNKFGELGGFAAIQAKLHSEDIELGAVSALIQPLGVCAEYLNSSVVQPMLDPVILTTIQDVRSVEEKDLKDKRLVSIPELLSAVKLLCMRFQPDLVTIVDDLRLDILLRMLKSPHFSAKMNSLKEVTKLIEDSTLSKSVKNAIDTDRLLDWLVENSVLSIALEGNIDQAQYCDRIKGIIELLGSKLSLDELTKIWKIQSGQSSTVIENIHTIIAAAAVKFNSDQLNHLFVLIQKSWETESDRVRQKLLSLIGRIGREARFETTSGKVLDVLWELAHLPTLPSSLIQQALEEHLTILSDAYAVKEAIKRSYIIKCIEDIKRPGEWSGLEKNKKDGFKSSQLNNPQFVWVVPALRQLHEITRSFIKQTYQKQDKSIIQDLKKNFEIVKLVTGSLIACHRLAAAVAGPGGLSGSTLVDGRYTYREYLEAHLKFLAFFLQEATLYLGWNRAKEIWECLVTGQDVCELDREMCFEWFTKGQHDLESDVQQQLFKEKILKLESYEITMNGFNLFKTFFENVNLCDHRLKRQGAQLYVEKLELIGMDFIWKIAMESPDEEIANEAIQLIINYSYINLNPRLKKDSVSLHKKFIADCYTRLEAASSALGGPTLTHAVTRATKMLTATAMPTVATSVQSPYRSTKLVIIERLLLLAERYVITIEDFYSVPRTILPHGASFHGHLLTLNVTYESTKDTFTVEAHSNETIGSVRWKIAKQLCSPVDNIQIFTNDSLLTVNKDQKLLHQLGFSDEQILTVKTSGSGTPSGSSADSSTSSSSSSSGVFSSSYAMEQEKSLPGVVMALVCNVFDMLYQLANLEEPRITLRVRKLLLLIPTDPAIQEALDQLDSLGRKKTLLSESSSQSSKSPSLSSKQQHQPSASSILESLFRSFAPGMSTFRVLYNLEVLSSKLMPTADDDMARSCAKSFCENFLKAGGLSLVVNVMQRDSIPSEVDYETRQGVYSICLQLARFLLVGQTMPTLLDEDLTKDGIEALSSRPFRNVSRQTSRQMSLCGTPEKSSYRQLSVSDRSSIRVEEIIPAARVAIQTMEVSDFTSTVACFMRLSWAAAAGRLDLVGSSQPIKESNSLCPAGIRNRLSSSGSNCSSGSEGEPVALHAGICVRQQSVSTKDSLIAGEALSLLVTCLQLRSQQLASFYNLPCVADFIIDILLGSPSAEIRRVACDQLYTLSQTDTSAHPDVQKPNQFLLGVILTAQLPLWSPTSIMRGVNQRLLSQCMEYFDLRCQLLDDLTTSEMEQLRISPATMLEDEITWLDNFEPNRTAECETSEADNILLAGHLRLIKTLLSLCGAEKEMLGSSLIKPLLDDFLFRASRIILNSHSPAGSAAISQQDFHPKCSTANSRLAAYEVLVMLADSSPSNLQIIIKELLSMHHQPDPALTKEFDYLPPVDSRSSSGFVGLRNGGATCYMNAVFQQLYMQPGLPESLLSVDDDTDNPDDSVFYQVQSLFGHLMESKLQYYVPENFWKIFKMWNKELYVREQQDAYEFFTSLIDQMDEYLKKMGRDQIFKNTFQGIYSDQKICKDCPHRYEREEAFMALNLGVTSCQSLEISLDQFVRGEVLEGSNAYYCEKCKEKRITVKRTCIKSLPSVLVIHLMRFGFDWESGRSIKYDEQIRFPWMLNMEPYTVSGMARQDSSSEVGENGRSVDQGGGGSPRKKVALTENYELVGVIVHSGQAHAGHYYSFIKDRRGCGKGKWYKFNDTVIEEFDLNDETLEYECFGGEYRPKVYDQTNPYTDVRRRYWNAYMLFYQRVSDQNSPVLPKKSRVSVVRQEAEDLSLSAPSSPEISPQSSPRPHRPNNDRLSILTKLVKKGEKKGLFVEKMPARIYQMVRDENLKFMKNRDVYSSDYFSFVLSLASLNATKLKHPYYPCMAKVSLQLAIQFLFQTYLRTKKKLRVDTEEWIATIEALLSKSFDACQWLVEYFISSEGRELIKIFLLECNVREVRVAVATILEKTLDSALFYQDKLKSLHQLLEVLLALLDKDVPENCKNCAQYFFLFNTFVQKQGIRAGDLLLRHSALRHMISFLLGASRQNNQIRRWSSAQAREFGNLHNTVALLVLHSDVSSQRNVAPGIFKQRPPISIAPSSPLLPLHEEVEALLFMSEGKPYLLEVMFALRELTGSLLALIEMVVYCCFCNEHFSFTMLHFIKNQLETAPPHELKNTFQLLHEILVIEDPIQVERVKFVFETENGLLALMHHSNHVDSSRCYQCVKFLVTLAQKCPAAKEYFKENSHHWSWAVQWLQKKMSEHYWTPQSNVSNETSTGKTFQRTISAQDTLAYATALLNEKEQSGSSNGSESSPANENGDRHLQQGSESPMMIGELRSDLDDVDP
Method in brief: as §1

USP25 = molecular target: T3, USP25 (UniProt Q9UHP3)
T3 sequence (whole entry): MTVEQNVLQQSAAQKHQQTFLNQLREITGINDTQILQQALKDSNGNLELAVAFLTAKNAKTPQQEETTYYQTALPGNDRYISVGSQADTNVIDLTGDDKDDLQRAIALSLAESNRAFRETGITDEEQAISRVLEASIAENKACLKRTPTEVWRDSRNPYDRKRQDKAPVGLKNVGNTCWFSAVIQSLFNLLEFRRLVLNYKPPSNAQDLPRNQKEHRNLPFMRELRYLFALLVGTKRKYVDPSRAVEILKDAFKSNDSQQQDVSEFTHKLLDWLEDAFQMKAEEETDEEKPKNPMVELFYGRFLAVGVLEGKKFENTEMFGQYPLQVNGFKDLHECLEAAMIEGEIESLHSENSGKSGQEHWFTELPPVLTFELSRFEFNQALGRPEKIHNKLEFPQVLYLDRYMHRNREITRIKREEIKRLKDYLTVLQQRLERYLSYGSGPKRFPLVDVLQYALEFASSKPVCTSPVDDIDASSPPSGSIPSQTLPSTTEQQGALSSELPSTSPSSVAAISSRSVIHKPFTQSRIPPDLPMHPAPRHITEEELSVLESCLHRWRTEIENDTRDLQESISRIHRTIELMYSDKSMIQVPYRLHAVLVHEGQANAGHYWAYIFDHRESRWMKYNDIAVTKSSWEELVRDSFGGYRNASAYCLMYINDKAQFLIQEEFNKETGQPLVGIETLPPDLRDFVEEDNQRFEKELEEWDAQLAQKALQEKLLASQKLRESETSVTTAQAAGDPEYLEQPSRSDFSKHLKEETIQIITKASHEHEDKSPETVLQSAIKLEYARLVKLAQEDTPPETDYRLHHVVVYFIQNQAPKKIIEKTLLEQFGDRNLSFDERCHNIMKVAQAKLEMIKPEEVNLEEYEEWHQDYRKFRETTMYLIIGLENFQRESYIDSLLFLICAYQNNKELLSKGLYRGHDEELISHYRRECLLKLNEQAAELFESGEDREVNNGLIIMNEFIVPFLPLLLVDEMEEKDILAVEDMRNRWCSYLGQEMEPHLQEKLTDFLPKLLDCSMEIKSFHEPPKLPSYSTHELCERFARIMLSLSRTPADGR
Method in brief: as §1

USP28 = molecular target: T4, USP28 (UniProt Q96RU2)
T4 sequence (whole entry): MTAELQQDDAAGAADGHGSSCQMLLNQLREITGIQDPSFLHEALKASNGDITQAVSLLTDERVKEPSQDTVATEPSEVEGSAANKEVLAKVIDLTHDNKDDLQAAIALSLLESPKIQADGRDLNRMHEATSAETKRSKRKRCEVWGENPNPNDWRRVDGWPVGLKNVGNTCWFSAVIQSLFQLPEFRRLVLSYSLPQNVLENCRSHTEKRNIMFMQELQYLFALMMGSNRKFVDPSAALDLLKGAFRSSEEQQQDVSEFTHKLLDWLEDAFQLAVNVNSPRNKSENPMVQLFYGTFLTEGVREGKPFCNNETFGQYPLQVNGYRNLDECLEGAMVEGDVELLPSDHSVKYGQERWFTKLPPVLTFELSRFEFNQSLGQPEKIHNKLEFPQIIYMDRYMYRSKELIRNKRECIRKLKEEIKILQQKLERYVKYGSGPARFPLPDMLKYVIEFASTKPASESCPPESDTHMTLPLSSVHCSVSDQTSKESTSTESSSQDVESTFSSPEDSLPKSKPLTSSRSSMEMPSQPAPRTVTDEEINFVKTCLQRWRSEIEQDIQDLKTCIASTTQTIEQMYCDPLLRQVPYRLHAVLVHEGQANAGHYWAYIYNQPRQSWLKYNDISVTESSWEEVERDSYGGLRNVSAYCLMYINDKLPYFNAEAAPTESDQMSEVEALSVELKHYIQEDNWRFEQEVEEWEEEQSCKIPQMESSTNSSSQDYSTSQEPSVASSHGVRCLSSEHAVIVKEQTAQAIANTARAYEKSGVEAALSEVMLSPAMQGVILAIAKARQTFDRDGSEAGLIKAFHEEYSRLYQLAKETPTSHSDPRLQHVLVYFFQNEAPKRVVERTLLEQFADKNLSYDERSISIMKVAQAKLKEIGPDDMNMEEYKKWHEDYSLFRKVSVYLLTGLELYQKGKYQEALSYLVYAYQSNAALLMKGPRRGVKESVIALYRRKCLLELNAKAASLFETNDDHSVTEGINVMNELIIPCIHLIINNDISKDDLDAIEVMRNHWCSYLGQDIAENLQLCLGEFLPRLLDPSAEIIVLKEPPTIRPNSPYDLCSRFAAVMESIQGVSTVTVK
Method in brief: as §1

Measured: log2 ratio of Biotin-Ahx-Ub-VS probe labelling

O=C(CN1CCN(C(=O)CCl)CC1)Nc1cccc(F)c1
inactive: USP19 -0.265 | USP22 0.00778 | USP24 -0.335 | USP25 -0.473 | USP28 -0.428
